Assay outcomes from PubChem BioAssay.
HMGR II inh: inhibitors of E. faecalis class II HMGR, primary screen, biochemical, Enterococcus faecalis; 0.41% of 190,000 active; purified E. faecalis HMGR, NADPH absorbance 340 nm kinetic; inhibition, % at 10 µM;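 active = inhibition above a set limit, the median over all tested compounds plus 3 SD, cut at about 9.5% in these data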;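 also: enzyme runs in reverse so mevalonate oxidation gives rising NADPH absorbance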
dFosB act: activators of delta FosB homodimer, primary screen, biochemical, fluorescence polarization, TAMRA-CDK5 oligo, single point; activation, % at 25 µM; AID 493131, 2011; Protein FosB (Mus musculus), P13346; 0.99% of 340,000 active; purified delta FosB; percent of positive-control signal above neutral wells;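 active = mean activation above about 17%, with every replicate also reaching it, limit read from the data, passing the limit was not always enough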
Target sequence (P13346 whole entry, looked up): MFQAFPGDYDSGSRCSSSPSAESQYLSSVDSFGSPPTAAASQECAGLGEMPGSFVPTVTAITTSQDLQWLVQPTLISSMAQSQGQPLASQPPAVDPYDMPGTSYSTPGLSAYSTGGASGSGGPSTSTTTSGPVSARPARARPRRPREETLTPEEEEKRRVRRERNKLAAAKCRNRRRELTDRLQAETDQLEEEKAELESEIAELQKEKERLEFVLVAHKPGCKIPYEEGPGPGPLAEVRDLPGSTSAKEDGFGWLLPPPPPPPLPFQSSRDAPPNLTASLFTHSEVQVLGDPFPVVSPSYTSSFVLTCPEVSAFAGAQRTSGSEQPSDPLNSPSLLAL
p47phox inh: p47phox/p22phox peptide binding inhibitors, primary screen, biochemical, uHTS, NADPH oxidase regulatory subunit; Neutrophil cytosol factor 1 (Homo sapiens), P14598; fluorescence polarization, 2 h; inhibition, % at 24.7 µM; AID 1274, 2008; 0.53% of 220,000 active;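 active = inhibition above about 30%, limit read from the data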
14-3-3 Bad inh: inhibitors of 14-3-3 zeta/Bad binding, primary screen, biochemical, TR-FRET, bovine 14-3-3 zeta. 14-3-3 protein zeta/delta (Bos taurus), P63103. TR-FRET 14-3-3zeta/Dy647-pBad peptide displacement, 1 h. inhibition, % at 21.7 µM. 0.71% of 220,000 active. AID 781, 2007;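 active = inhibition above about 70%, limit read from the data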
Target sequence (P63103 whole entry, looked up): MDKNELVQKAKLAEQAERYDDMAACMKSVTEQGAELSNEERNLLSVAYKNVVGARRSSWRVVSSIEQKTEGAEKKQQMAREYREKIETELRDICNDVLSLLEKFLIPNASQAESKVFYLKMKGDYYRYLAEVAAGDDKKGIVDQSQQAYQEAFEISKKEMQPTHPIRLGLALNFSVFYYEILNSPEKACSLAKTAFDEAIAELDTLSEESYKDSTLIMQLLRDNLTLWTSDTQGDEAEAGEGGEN
Large screens that a line does not name were inactive; ! = not confirmed by another sample; [ ] = dose if it differs, or a comment. A selection: hits, their analogues and other compounds. The true share with any hit is near 1.9%.

COc1cccc(OC)c1OCCN(C)C	14-3-3 Bad inh 86
COc1ccc(CN2CCN(C(=O)c3cccc4ccccc34)CC2)cc1Br	none (no result: HMGR II inh, p47phox inh, 14-3-3 Bad inh)
O=C(CSc1nc(-c2ccccc2)nc2c1Cc1ccccc1O2)Nc1ccccc1	none (no result: dFosB act)
COc1ccc(N/C(=C(/C(Cl)=C(Cl)Cl)[N+](=O)[O-])n2nnc3ccccc32)cc1	14-3-3 Bad inh 79 (no result: dFosB act)
Cc1ccc(CNc2cccnc2)cc1	none (no result: HMGR II inh, p47phox inh, 14-3-3 Bad inh)
CCN1CCN(c2c(/C=C3\SC(=S)N(Cc4ccco4)C3=O)c(C)c(C#N)c(=O)n2C)CC1	dFosB act 56 (no result: HMGR II inh)
COC(=O)c1sc(S(=O)(=O)NCC(=O)O)c(C(=O)OC)c1C	none
O=C(CCC1CCCN(C(=O)CCCc2ccccc2)C1)N1CCN(c2ccccn2)CC1 (stereo not drawn)	p47phox inh 95 (no result: HMGR II inh)
O=C(Cn1ccc2ccccc2c1=O)NCC(=O)N1CCCCC1	none (no result: HMGR II inh, p47phox inh, 14-3-3 Bad inh)
C=CCOc1ccccc1CN1CCCCCC1	none (no result: HMGR II inh, p47phox inh, 14-3-3 Bad inh)
O=C1N=C(N2CCOCC2)S/C1=C/c1ccc(-c2ccc(F)cc2)o1	none
COc1ccc(C(C)(C)C)cc1NC(=O)c1ccoc1C	none
S=C(NCc1ccc2[nH]c3c(c2c1)CCCC3)Nc1ccccc1	HMGR II inh 9.8
COC(=O)C1CCN(C(c2ccc(OC)c(OC)c2)c2sc3nc(C)nn3c2O)CC1 (stereo not drawn)	none
CCNC(=S)N1CCN(CCN=CC2=C(O)CC(c3ccco3)CC2=O)CC1 (stereo not drawn)	none
Clc1nc2ccccc2cc1/C=N/Nc1nc2ccccc2[nH]1	dFosB act 18
O=C(CC(=O)Nc1cccc(F)c1)Nc1cccc(F)c1	none (no result: HMGR II inh, p47phox inh, 14-3-3 Bad inh)
O=C(O)C1Nc2c(O)cc(Cl)c([N+](=O)[O-])c2C2C=CCC12 (stereo not drawn)	HMGR II inh 13, 14-3-3 Bad inh 97
N#C/C(=C\Nc1ccc2cn[nH]c2c1)c1nc(-c2ccc(Cl)cc2)cs1	14-3-3 Bad inh 91
O=C(CSc1ccc2nnc(-c3cccc(F)c3)n2n1)NCc1ccco1	none
Oc1ccc(C[C@H]2CNC(=S)N2CC2CCCN2C[C@H](Cc2ccc(O)cc2)N2C[C@H](Cc3ccccc3)N(CC3CCCCC3)C2=S)cc1 (stereo partly drawn)	dFosB act 49 (no result: HMGR II inh, p47phox inh, 14-3-3 Bad inh)
Nc1ccc(O)c2c1C(=O)c1ccccc1C2=O	p47phox inh 54
COc1cc(CN2CCN(c3ccc(C)cc3)CC2)cc([N+](=O)[O-])c1O	14-3-3 Bad inh 83 (no result: dFosB act)
Cc1cccc(Nc2nc(NCc3ccco3)c3ccccc3n2)c1	dFosB act 38
COc1c(C=O)cc2c3c1CCCN3CCC2	none (no result: HMGR II inh, p47phox inh, 14-3-3 Bad inh)
CC(=O)Nc1nc(C)c(-c2csc(Nc3cccc(C(C)=O)c3)n2)s1	none (no result: HMGR II inh, p47phox inh, 14-3-3 Bad inh)
COC(=O)c1ccccc1-c1c2ccc(=N)cc-2oc2cc(N)ccc12	dFosB act 88 (no result: HMGR II inh, p47phox inh, 14-3-3 Bad inh)
Cc1ccc(C(=O)N/C(=C\c2ccc(-c3ccc(Br)cc3)o2)C(=O)NCCCN(C)C)cc1	dFosB act inconclusive
COc1ccc(/C=C/C(=O)OCC(=O)NC2CCCC(C)C2C)cc1S(=O)(=O)N1CCOCC1 (stereo not drawn)	none
COc1cc2c(cc1N/C=C(\C#N)c1nc(-c3ccccc3)cs1)oc1ccccc12	14-3-3 Bad inh 86
CC(C(=O)O)n1nc2ccccc2n1 (stereo not drawn)	14-3-3 Bad inh 71
COc1ccc(OCC(=O)NNC(=O)c2cccnc2)cc1	14-3-3 Bad inh 92
OCCN(Cc1ccccc1)Cc1ccccc1Cl	none
CC1(C)CCCN(C(=O)c2ccc3c(c2NCCO)C(=O)c2ccccc2C3=O)C1	14-3-3 Bad inh 81[fluorescence artefact?]
Cc1ncc([N+](=O)[O-])n1CC(C)O (stereo not drawn)	HMGR II inh 16!
Oc1ccccc1N1CCN(C(=S)NCCc2ccccc2)CC1	p47phox inh 47
CC(NS(=O)(=O)c1ccc(Cl)c(Cl)c1)C(=O)Nc1cccnc1 (stereo not drawn)	none (no result: HMGR II inh, p47phox inh, 14-3-3 Bad inh)
N=c1n(CC(=O)c2ccc([N+](=O)[O-])cc2)c2ccccc2n1Cc1ccccc1	none
CCN1CCN(CCC(=O)Nc2ccc3c(c2)OCO3)CC1	HMGR II inh 16
Oc1c(C(Nc2cccc(C(F)(F)F)c2)c2ccncc2)ccc2cccnc12 (stereo not drawn)	none
O=C(O)CNC(=O)C1(N2C(=O)c3ccccc3C2=O)CCCC1	none (no result: HMGR II inh, p47phox inh, 14-3-3 Bad inh)
COc1ccc(CNC(=O)C[C@H]2C[C@H](C(=O)N3CCCCC3)[C@@]3(CCc4ccccc4)c4[nH]c5ccc(Cl)cc5c4CCN3C2=O)cc1OC	none (no result: HMGR II inh, p47phox inh, 14-3-3 Bad inh)
CCOC(=O)c1ccc(NC(=O)COc2ccc(S(=O)(=O)NC(C)C)cc2)cc1	14-3-3 Bad inh 72
C/C(=N\NC(=O)c1cccnc1)c1ccc(OC2OCCOC2Oc2ccc(/C(C)=N/NC(=O)c3cccnc3)cc2)cc1 (stereo not drawn)	14-3-3 Bad inh 87
O=C(NCC1CCCN(C(=O)c2cscn2)C1)c1ccccc1Cl (stereo not drawn)	HMGR II inh 10
CCc1c(C)nc2c(OC)cccc2c1SCCC(=O)O	none
CNC(=O)c1nnn(Cc2ccccc2)c1NC(=O)C(F)(F)F	14-3-3 Bad inh 77
Nc1nc(-c2cccc(F)c2)cs1	none
CCCNc1nc2c(c(=O)n(C)c(=O)n2C)n1Cc1cccc(C)c1	none
CN(C)CCNc1ccc(CO)c2sc3ccc(O)cc3c(=O)c12	dFosB act 38.2 (no result: HMGR II inh, p47phox inh, 14-3-3 Bad inh)
COc1ccc(C(=O)OCC(=O)Nc2c(C)cccc2C)cc1	none (no result: HMGR II inh, p47phox inh, 14-3-3 Bad inh)
CC(=O)Nc1ccc(-c2csc(N/N=C(/C)c3ccccc3)n2)cc1	none (no result: HMGR II inh)
Cc1ccc(S(=O)(=O)N2CCN(C(=O)CC(C)(C)C)CC2)cc1	none
Cn1c(-c2ccc(F)cc2)cnc1SCC(=O)Nc1ccccc1	none
Cc1onc(-c2c(Cl)cccc2Cl)c1C(=O)N1CCN(c2ncccn2)CC1	p47phox inh 55
Cc1nc(SC(C)C(=O)Nc2cccc(C(F)(F)F)c2)c2c(C)c(C(=O)O)sc2n1 (stereo not drawn)	none (no result: HMGR II inh)
CCOc1cc(CN2CCN(c3cccc(C(F)(F)F)c3)CC2)ccc1OC	14-3-3 Bad inh 70
O=C(Nc1nnc(SCc2ccc(F)cc2)s1)c1ccc2ncsc2c1	14-3-3 Bad inh 80.3
CC(=O)c1ccc(N2CCN(C(=O)Cc3n[nH]c(=O)c4ccccc34)CC2)cc1	HMGR II inh 13
O=C(Nc1cccc(S(=O)(=O)N2CCCCCC2)c1)c1ccc2c(c1)OCO2	14-3-3 Bad inh 78
Nc1ccc(C(=O)N/N=C\c2cc(N=Nc3cccc4ccccc34)ccc2O)cc1	14-3-3 Bad inh 77[fluorescence artefact?]
Cn1c(=O)c2c(nc(NCc3ccco3)n2CC(O)COc2ccccc2)n(C)c1=O (stereo not drawn)	none
Cn1cc([N+](=O)[O-])c(C(=O)Nc2ccc(C3CCCCC3)cc2)n1	HMGR II inh 11.2
O=C(Cn1c2ccccc2c(=O)c2ccccc21)N/N=C/c1ccc(N2CCCC2)c([N+](=O)[O-])c1	14-3-3 Bad inh 98[fluorescence artefact?]
Cc1oc(-c2ccccc2F)nc1CS(=O)(=O)CC(=O)NC1CCCC1	none
